Test [1] in a line: EMT-state selective cytotoxicity in co-culture – imaging, PC-3E GFP, TEM4-18 mCherry, primary screen (AID 1345086;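 active = compounds killing one labelled cell type while sparing the other, by normalised counts and ratio limits, not self-fluorescent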;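 for all read-outs here: cells exposed to compound for 72 h before imaging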;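 for red/green cell ratio (normalised): normalised mesenchymal count divided by normalised epithelial count so high means epithelial killing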). The conditions noted are these: PC-3E GFP / TEM4-18 mCherry co-culture, imaging cell counts, at 1 µM; for red/green cell ratio (normalised): actives lie on both sides, counts scaled to control wells, 1 = unselective.
Test [2] addresses NAD(+) hydrolase SARM1 (Homo sapiens) (UniProt Q6SZW1). Description: blocking NAD cleavage by SARM1 SAM-TIR – cell lysate, NAD-Glo luminescence (AID 1508614;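 active = compound whose remaining NAD level is above about 45 nM, limit read from the data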;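 note: higher remaining NAD means stronger inhibition of SARM1 NADase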). The note with it: SAM-TIR HEK293T lysate NADase, at 1 µM, stronger effect = higher value.
Test [3] can be described thus: growth inhibition, single agent or in combination, cell-based, chromothripsis tumors, cisplatin or BGB combos (AID 1671449).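 Note: cells exposed for 96 hours; 0% = vehicle DMSO and 100% = killing by high DMSO.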 The conditions noted are these: LFS_MB_P medulloblastoma cells.
Test [4] is described as follows: growth inhibition, single agent and combos, cell-based, chromothripsis tumors, cisplatin or BGB combos (AID 1671450).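 Note: cells exposed to compound for four days; 0% = vehicle DMSO and 100% = cell killing by high DMSO.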 The conditions noted are these: HDN33 neuroblastoma cells, stronger effect = higher value.
Test [5] can be described thus: growth inhibition, single agents and combos, ICB984, cell-based, cisplatin or BGB combos, synergistic combos for chromothripsis tumors (AID 1671451; call rule not given here;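 note: cells exposed for 96 hours before readout; 0% = vehicle DMSO and 100% = killing by high DMSO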). The note with it: ICB984 medulloblastoma cells, drug combinations, stronger effect = higher value.
Test [6] in a line: growth inhibition, single agents and combos, LFS_MB_1R, cell-based, cisplatin or BGB combos, synergistic combos for chromothripsis tumors (AID 1671452).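 Note: cells exposed for 96 hours before readout.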 The conditions noted are these: LFS_MB_1R medulloblastoma cells, stronger effect = higher value.
Test [7] in a line: growth inhibition, single agents and combos, HTB85, cell-based, BGB or cisplatin IC20 combos, synergistic combos for chromothripsis tumors (AID 1671453).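 Note: cells exposed for 96 hours before readout; 0% = vehicle DMSO and 100% = high DMSO killing control.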 The note with it: HTB85 osteosarcoma cells, drug combinations, stronger effect = higher value.
Test [8] in a line: growth inhibition, single agents and combos, CRL2098, cell-based, BGB or cisplatin IC20 combos, synergistic combos for chromothripsis tumors (AID 1671454).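 Note: cells exposed for 96 h before readout; 0% = vehicle DMSO and 100% = killing by high DMSO.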 The conditions noted are these: CRL2098 osteosarcoma cells, drug combinations, stronger effect = higher value.
Test [9] can be described thus: growth inhibition, single agents and combos, HD-MB03, cell-based, BGB or cisplatin IC20 combos, synergistic combos for chromothripsis tumors (AID 1671455; in the data active = inhibition above about 83%;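 note: 0% = vehicle DMSO and 100% = high DMSO as cytotoxic control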). The note with it: HD-MB03 medulloblastoma cells, stronger effect = higher value.
Test [10] is described as follows: growth inhibition, single agents and combos, UWB1.289, cell-based, BGB or cisplatin combos, synergistic combos for chromothripsis tumors (AID 1671456).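 Note: cells exposed to compound for four days; 0% = vehicle DMSO and 100% = killing by high DMSO.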 The note with it: UWB1.289 ovarian carcinoma cells, stronger effect = higher value.
Test [11] in a line: growth inhibition, single agents and combos, LFS_MB_2R, cell-based, cisplatin combos, synergistic combos for chromothripsis tumors (AID 1671457).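 Note: cells exposed to compound for four days before readout.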 The conditions noted are these: LFS_MB_2R medulloblastoma cells, stronger effect = higher value.
Test [12] can be described thus: growth inhibition, MDA-MB-436, cell-based, BGB or cisplatin combos, synergistic combos for chromothripsis tumors (AID 1671458; call rule not given here;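 note: cells exposed for 96 hours; 0% = vehicle DMSO and 100% = killing by high DMSO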). The note with it: MDA-MB-436 breast carcinoma growth inhibition, drug combinations, stronger effect = higher value.
Test [13] in a line: UWB1.289_BRCA1 ovarian cancer growth, cell-based, BGB or cisplatin combinations (AID 1671459). The note with it: UWB1.289 BRCA1 ovarian carcinoma, drug combinations, stronger effect = higher value.
Test [14] is described as follows: drug combination toxicity in non-malignant astrocytes – cell-based, BGB or cisplatin IC20 combos, cytotoxicity control for chromothriptic childhood tumor combination screen (AID 1671460).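 Note: cells exposed to compounds for 96 hours before viability readout; 0% = vehicle and 100% = killing control.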 The note with it: Human astrocytes, viability inhibition, drug combinations, at 0.5 µM, stronger effect = higher value.
Test [15] in a line: BT084 cell growth, single and combined drugs, ICGC_MB145, cisplatin and BGB IC40 combos (AID 1671461).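 Note: cells exposed to drugs for 96 hours; 0% = vehicle DMSO and 100% = high DMSO full killing control.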 The note with it: BT084 medulloblastoma cells, drug combinations, stronger effect = higher value.
The nature of test [16]: RCMB18 cell growth, single agent and combined, cisplatin and BGB IC40 combos (AID 1671462).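 Note: cells exposed to compound for four days.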 The note with it: RCMB18 medulloblastoma cells, stronger effect = higher value.
The nature of test [17]: CRL1545 cell growth, single agent and combined, cisplatin and BGB IC20 combos (AID 1671464).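 Note: cells exposed to compound for 96 hours before readout; 0% = vehicle DMSO and 100% = high DMSO killing control.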 The conditions noted are these: CRL1545 osteosarcoma cells, stronger effect = higher value.
A short description of test [18]: viability loss in pontine glioma line – cell-based, SU-DIPG-XXV, MIPE5.0, CellTiter-Glo, qHTS, dose response (AID 1347065; cut-off not given, nearly all actives have AC50 up to about 26 µM;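 note: cells exposed to compound for 48 hours before ATP readout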). The note with it: CellTiter-Glo ATP luminescence.
Test [19] in a line: JHH-DIPG-1 glioma cell viability, MIPE5.0 library, CellTiter-Glo luminescence, qHTS (AID 1347067; cut-off not given, nearly all actives have AC50 up to about 26 µM;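 note: cells exposed to compound for 48 hours before readout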). The note with it: JHH-DIPG-1 glioma viability, CellTiter-Glo ATP luminescence. Background: In ATP-based viability assays light output follows the ATP content of the culture.
The nature of test [20]: growth inhibition of DIPG cells – cell-based, MIPE5.0 library, qHTS (AID 1347068; cut-off not given, nearly all actives have IC50 up to about 30 µM). The conditions noted are these: SU-DIPG-XXV viability. A general note: Quantitative high-throughput screening tests each substance at several concentrations.
The mark [21] stands for this setting: measured here: epithelial PC-3E GFP cell survival.
The mark [22] stands for this setting: measured here: mesenchymal TEM4-18 mCherry cell survival.
Where [23] appears, read: measured here: combination with BGB IC40, at 0.05 µM.
Setting [24] is: measured here: with BGB IC20 combination, at 0.5 µM.
[25] abbreviates: measured here: with cisplatin IC20 combination, at 0.5 µM.
Setting [26] is: measured here: combination with cisplatin, at 0.5 µM.
The mark [27] stands for this setting: measured here: combination with cisplatin, at 5 µM.

Each structure is given as a SMILES string. Inconclusive results are not listed. Activity calls are given as the source filed them. Cut-off read from the data, not from the text of the source, unless noted: active = inhibition above about 80%; inactive = the rest.

Sequence of NAD(+) hydrolase SARM1 (Homo sapiens) (Q6SZW1 whole entry, looked up): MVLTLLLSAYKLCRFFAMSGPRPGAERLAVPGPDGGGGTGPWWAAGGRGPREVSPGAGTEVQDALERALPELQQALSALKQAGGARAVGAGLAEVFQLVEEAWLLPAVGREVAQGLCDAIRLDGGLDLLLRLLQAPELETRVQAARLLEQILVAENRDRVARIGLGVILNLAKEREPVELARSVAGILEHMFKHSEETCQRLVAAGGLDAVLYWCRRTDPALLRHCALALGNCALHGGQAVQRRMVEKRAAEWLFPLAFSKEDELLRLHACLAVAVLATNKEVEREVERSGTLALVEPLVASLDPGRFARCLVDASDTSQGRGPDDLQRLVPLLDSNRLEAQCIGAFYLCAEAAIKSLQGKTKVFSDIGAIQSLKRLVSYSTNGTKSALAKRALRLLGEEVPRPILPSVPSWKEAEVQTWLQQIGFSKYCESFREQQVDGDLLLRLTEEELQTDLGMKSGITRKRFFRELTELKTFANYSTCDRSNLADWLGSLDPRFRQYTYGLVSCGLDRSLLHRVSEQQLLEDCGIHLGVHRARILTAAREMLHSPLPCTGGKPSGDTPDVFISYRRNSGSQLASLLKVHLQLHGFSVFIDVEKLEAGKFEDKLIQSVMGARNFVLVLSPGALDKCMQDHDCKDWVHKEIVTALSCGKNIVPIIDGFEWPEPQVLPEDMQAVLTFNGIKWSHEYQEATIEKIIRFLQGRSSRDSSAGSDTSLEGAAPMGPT

On to `CN(C)CC/C=C1/c2ccccc2COc2ccccc21`, for which the red/green cell ratio (normalised) in [1] is 1.04 (inactive). The results for the normalised cell number in test [1] (setting [21]) and in test [1] (setting [22]) were 1.34 and 1.4, respectively.
For `C[C@]12C=CC(=O)C=C1CC[C@@H]1[C@@H]2[C@@H](O)C[C@@]2(C)[C@H]1CC[C@]2(O)C(=O)COC(=O)CCC(=O)O`, the remaining NAD in test [2] is 10 nM (inactive).
Take `CCN(CC)CCOc1ccc(C(=C(Cl)c2ccccc2)c2ccccc2)cc1`: the remaining NAD in test [2] is 10 nM (inactive).
What is called inhibition is the drop in the measured response relative to a control, in per cent. As to `CC(C)N=c1cc2n(-c3ccc(Cl)cc3)c3ccccc3nc-2cc1Nc1ccc(Cl)cc1`, in test [1], the red/green cell ratio (normalised) was 0.91 (inactive). Also, the normalised cell number stood at 0.92 in [1] (setting [21]) and 0.84 in test [1] (setting [22]). Further, the remaining NAD in [2] was 10 nM (inactive). Also, the inhibition in [3] (at 0.5 µM, stronger effect = higher value) is -31% (inactive); in [3] (measured here: combination with BGB IC20, at 0.005 µM) it was 13.3%; in [3] (measured here: combination with BGB IC40, at 0.005 µM) it was -22.3%; in test [3] (setting [23]), -8.73%; in test [3] (measured here: combination with cisplatin, at 0.5 µM, stronger effect = higher value), -48.5%; in [3] (measured here: combination with cisplatin, at 5 µM, stronger effect = higher value), 8.75%. Besides, the inhibition in test [4] (BGB combo, at 5 µM) was -36.1%; in test [4] (at 0.5 µM) it was -26.4% (inactive); in test [4] (cisplatin combo, at 5 µM) it was -41.4%; in test [4] (setting [24]), -15.2%; in test [4] (setting [25]), -29%; in [4] (single agent, at 5 µM), -25%. Moreover, the inhibition is -28.4% in test [5] (BGB IC20 combo, at 0.005 µM); 4.64% in [5] (BGB IC40 combo, at 0.005 µM); -16% in test [5] (BGB IC40 combo, at 0.05 µM); -34.9% (inactive) in test [5] (at 0.5 µM); -16% in test [5] (cisplatin combo, at 0.05 µM); -47.3% in test [5] (cisplatin combo, at 0.5 µM). Moreover, the inhibition in test [5] (cisplatin combo, at 5 µM) was -19.4%; in test [5] (measured here: 5 uM single agent, at 5 µM), 1.51%; in test [6] (at 0.5 µM) it was -25.1% (inactive); in test [6] (setting [23]), -36.1%; in [6] (setting [26]), -57.3%; in test [6] (setting [27]), -48.3%. For the same compound, the inhibition in test [7] (at 0.5 µM) was -37.4% (inactive); in test [7] (measured here: with BGB IC20, at 0.5 µM), -54.6%; in test [7] (measured here: with BGB IC20, at 5 µM) it was -21.7%; in [7] (measured here: with cisplatin IC20, at 0.5 µM) it was -36%; in test [7] (measured here: with cisplatin IC20, at 5 µM), -38.1%; in [7] (single agent, at 5 µM) it was -29.1%. Also, the inhibition in [8] (at 0.5 µM) was -74.7% (inactive); in [8] (measured here: combination with BGB at IC20, at 0.5 µM), -58.6%; in test [8] (measured here: combination with cisplatin at IC20, at 0.5 µM) it was -130%; in test [9] (at 0.5 µM) it was -15.1% (inactive); in test [9] (measured here: combo with BGB at IC20, at 0.5 µM) it was -15%; in [9] (measured here: combo with cisplatin at IC20, at 0.5 µM), -18.6%. Also, the inhibition in test [10] (at 0.5 µM) was -8.97% (inactive); in test [10] (measured here: inhibition with BGB combination, at 0.05 µM), -17.6%; in test [10] (measured here: inhibition with cisplatin combination, at 0.05 µM) it was -17.6%; in test [11] (at 0.5 µM), -8.06% (inactive); in test [11] (setting [26]) it was 1.44%; in [11] (setting [27]) it was -0.801%. Moreover, the inhibition in test [12] (at 0.5 µM) was -2.64% (inactive); in test [12] (measured here: BGB combination, at 0.5 µM), -2.65%; in [12] (measured here: BGB combination, at 5 µM), -11.8%; in test [12] (measured here: cisplatin combination, at 0.5 µM), -12.6%; in test [12] (measured here: cisplatin combination, at 5 µM) it was 0.559%; in [13] (BGB combination, concentration series, at 5 µM) it was -7.22%. Also, the inhibition in [13] (at 0.5 µM) is -11.4% (inactive); in test [13] (cisplatin combination, concentration series, at 5 µM) it was 14.7%; in test [14] it was -9.92% (inactive); in test [14] (measured here: combo with BGB IC20) it was 3.64%; in [14] (measured here: combo with cisplatin IC20), -24.8%; in [15] (at 0.5 µM), -8.65% (inactive). In addition, the inhibition is -22.2% in test [15] (cisplatin combination, at 0.5 µM); -55.6% in [15] (cisplatin combination, at 5 µM); 17% in test [15] (measured here: BGB IC40 combination 0.05 uM, at 0.05 µM); -11.5% in [15] (single agent, at 5 µM); -9.43% (inactive) in test [16] (at 0.5 µM); -32.6% in test [16] (cisplatin combo, at 5 µM). Besides, the inhibition in test [16] (measured here: BGB IC40 combination, at 0.05 µM) was -2.04%; in [16] (setting [26]), -6.22%; in test [16] (single agent, at 5 µM), -9.57%; in test [17] (at 0.5 µM), -22.8% (inactive); in [17] (setting [24]) it was -40.5%; in test [17] (setting [25]) it was -13.9%. Moreover, the inhibition is -3.12% in test [17] (single agent, at 0.05 µM) and -18.2% in [17] (single agent, at 5 µM).
In the case of `CC(=O)SCC(Cc1ccccc1)C(=O)NCC(=O)OCc1ccccc1` (stereo not given), the call in test [18], in [19] and in [20] was inactive. Further, the remaining NAD in [2] was 10 nM (inactive).
For the compound `Cc1c(O)c(=O)ccn1C`, the red/green cell ratio (normalised) in test [1] was 0.89 (inactive). Also, the normalised cell number turned out to be 1.06 in [1] (setting [21]) and 0.95 in test [1] (setting [22]). The remaining NAD in test [2] is 10 nM (inactive).

These data come from PubChem BioAssay.
